Source: PubChem BioAssay
PAFAH1B3 FP inh = blocks human PAF acetylhydrolase 1B catalytic subunit 3; 340,000 compounds, 0.28% hits; recombinant PAFAH1B3, FP-rhodamine probe, fluorescence polarization; inhibition, % at 3.39 µM; AID 492972; Q15102;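 active = inhibition above the screen-wide average of all tested compounds plus 3 SD, cut at about 25% in these data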;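 also: 0% = enzyme with DMSO only and 100% = wells lacking PAFAH1B3 protein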
PP5 primary = blocks human protein phosphatase 5 activity; P53041; purified PP5c, OMFP substrate fluorescence; inhibition, % at 6.7 µM; 320,000 compounds, 0.18% hits; AID 1987;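 active = inhibition above the campaign's mean inhibition across all tested compounds plus 3 SD, cut at about 9.5% in these data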;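 also: 0% = DMSO only and 100% = 100 µM cantharidin control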
Target sequence (P53041 whole entry, looked up): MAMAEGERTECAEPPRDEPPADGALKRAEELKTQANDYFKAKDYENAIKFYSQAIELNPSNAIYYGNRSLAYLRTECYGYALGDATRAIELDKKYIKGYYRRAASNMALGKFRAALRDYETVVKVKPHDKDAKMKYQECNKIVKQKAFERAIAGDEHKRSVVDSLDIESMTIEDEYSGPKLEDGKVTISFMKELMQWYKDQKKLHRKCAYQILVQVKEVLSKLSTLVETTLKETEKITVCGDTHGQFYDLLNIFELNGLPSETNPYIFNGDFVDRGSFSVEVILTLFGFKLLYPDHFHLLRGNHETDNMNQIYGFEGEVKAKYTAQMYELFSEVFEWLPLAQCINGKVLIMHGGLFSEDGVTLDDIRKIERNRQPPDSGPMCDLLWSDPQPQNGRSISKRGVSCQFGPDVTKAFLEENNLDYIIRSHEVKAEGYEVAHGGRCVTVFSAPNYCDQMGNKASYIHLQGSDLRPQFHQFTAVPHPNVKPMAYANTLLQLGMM
PP1 counter = blocks human PP1-alpha phosphatase, a PP5 counter-screen; P62136; purified PP1alpha, OMFP fluorescence; inhibition, % at 6.7 µM; 320,000 compounds, 0.9% hits; AID 2235;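 active = inhibition above the mean inhibition of all tested compounds plus 3 SD, computed separately for each screening campaign, cut at about 15% in these data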
PAFAH2 inh = PAFAH2 (human) inhibition; recombinant PAFAH2, FP-rhodamine activity probe, fluorescence polarization; 340,000 compounds, 0.99% hits; Q99487; inhibition, % at 3.39 µM;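 active = inhibition above the mean over all tested compounds plus 3 SD, cut at about 30% in these data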;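 also: inhibitors block probe labeling of enzyme so polarization drops; 0% = enzyme with DMSO and 100% = wells lacking PAFAH2 protein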
pPAFAH FP inh = inhibitors of human plasma PAF acetylhydrolase (pPAFAH) | recombinant pPAFAH, FP-rhodamine probe fluorescence polarization | 330,000 compounds, 1.5% hits | inhibition, % at 3.39 µM | AID 463082 | Q13093;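 active = inhibition above the mean inhibition across the screen plus 3 SD, cut at about 25% in these data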;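 also: inhibitors block binding of the rhodamine activity-based probe so polarization drops; 0% = enzyme with DMSO and 100% = wells lacking pPAFAH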
PAFAH1B2 FP inh = PAFAH1B2 (human) inhibition | inhibition, % at 3.39 µM | recombinant PAFAH1B2, FP-rhodamine activity probe, fluorescence polarization | 340,000 compounds, 1.2% hits;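 active = inhibition above the mean of all tested compounds plus 3 SD, cut at about 24% in these data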;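 also: 0% = enzyme with DMSO and 100% = wells lacking PAFAH1B2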
pPAFAH FP conf = pPAFAH (human) inhibition, confirmed; shares compounds with pPAFAH FP inh; recombinant pPAFAH, FP-Rh probe fluorescence polarization; inhibition, % at 3.39 µM; 2,300 compounds, 72% hits;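 active = mean inhibition of the triplicate above the hit cutoff set for the earlier primary screen, cut at about 25% in these data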;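 also: 0% = enzyme with DMSO and 100% = wells lacking pPAFAH enzyme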
Numbers without * were called inactive. Sampled rows, rich in hits. Any-hit rate of the full collection: about 3.4%.

Screening O=C1CC(Nc2ccc(N3CCOCC3)cc2)C(=O)N1c1cccc(C(F)(F)F)c1 (stereo not drawn) returned PAFAH1B3 FP inh 4, PP5 primary 1, PP1 counter 1, PAFAH2 inh 12, pPAFAH FP inh 46*, PAFAH1B2 FP inh 3 and pPAFAH FP conf 6.
Screening C[C@H](CO)N1C[C@H](C)[C@@H](CN(C)S(C)(=O)=O)Oc2ccc(NC(=O)Nc3ccc(C(F)(F)F)cc3)cc2C1=O returned PAFAH1B3 FP inh 1, PAFAH2 inh -14, pPAFAH FP inh 44*, PAFAH1B2 FP inh 1 and pPAFAH FP conf 45*.
Screening N#CCCN(C(=O)COC(=O)c1ccc(S(=O)(=O)Nc2ccccc2)cc1)c1ccccc1 returned PAFAH1B3 FP inh 3, PP5 primary -1, PP1 counter 0, PAFAH2 inh -2, pPAFAH FP inh 35*, PAFAH1B2 FP inh -1 and pPAFAH FP conf 18.
COc1ccccc1CNCCS(=O)(=O)NCc1ccccc1OC was read as PAFAH1B3 FP inh 6, PAFAH2 inh -1 and PAFAH1B2 FP inh 4.
For Cc1c(Cl)cccc1NC(=O)CSc1nnnn1C the results were PAFAH1B3 FP inh 10, PAFAH2 inh 14, pPAFAH FP inh 1 and PAFAH1B2 FP inh 5.
For Oc1ccc(-c2cn3c(n2)SCC3)cc1O the results were PAFAH1B3 FP inh 12, PP5 primary -2, PP1 counter 4, PAFAH2 inh 23, pPAFAH FP inh 56*, PAFAH1B2 FP inh 5 and pPAFAH FP conf 21.
Screening O=C(O)COc1cccc(/C=C2/SC(=S)N(Cc3ccccc3)C2=O)c1 returned PAFAH1B3 FP inh -1, PP5 primary 0, PP1 counter 13, PAFAH2 inh 1, pPAFAH FP inh 40*, PAFAH1B2 FP inh 3 and pPAFAH FP conf 33*.
For Cc1ccc(NC(=O)CN2C(=O)S/C(=C\c3ccc(OCC(=O)O)c(Br)c3)C2=O)cc1 the results were PAFAH1B3 FP inh 0, PP5 primary 1, PP1 counter 3, PAFAH2 inh -4, pPAFAH FP inh 2 and PAFAH1B2 FP inh 2.
CC(=O)N1CCN(c2ccc(Nc3ncnc4c3oc3ccccc34)cc2)CC1 was read as PAFAH1B3 FP inh 5, PP5 primary 8, PP1 counter 2, PAFAH2 inh -6, pPAFAH FP inh 69*, PAFAH1B2 FP inh 0 and pPAFAH FP conf 67*.
`O=C(CSc1nnc(-c2ccco2)c(-c2ccco2)n1)c1ccccc1` gave PAFAH1B3 FP inh 12, PP5 primary 0, PP1 counter 5, PAFAH2 inh 33*, pPAFAH FP inh 54*, PAFAH1B2 FP inh 10 and pPAFAH FP conf 16.
Screening CC(C)=C1C2CCC1C1C(=O)N(c3nc(-c4ccc(F)cc4)c(C)s3)C(=O)C21 (stereo not drawn) returned PAFAH1B3 FP inh -8, PP5 primary 2, PP1 counter 2, PAFAH2 inh -2, pPAFAH FP inh 7 and PAFAH1B2 FP inh 11.
Screening Cc1ccc(NS(=O)(=O)c2csc(C(N)=O)c2)c(C)c1 returned PAFAH1B3 FP inh 6, PP5 primary 2, PP1 counter 2, PAFAH2 inh -3, pPAFAH FP inh 36*, PAFAH1B2 FP inh 7 and pPAFAH FP conf 19.
c1coc(-c2nc(-c3ccco3)c(-c3ccco3)nc2-c2ccco2)c1 was read as PAFAH1B3 FP inh 47*, PP5 primary 2, PP1 counter 43*, PAFAH2 inh 73*, pPAFAH FP inh 100*, PAFAH1B2 FP inh 45* and pPAFAH FP conf 43*.
For C=CCn1c2ccccc2c(=O)c2cc(C#Cc3ccccn3)ccc21 the results were PAFAH1B3 FP inh -3, PP5 primary 2, PP1 counter 5, PAFAH2 inh -4, pPAFAH FP inh 8 and PAFAH1B2 FP inh 3.
Screening O=S(=O)(c1ccc(NC(=S)N/N=C/c2cccc(Oc3ccccc3)c2)cc1)N1CCOCC1 returned PAFAH1B3 FP inh -6, PP5 primary 3, PP1 counter 0, PAFAH2 inh -6, pPAFAH FP inh -1 and PAFAH1B2 FP inh -2.
Screening COC(=O)c1ccc(N2CCOCC2)c(NC(=O)Nc2cccc(OC)c2)c1 returned PAFAH1B3 FP inh 8, PP5 primary 2, PP1 counter -1, PAFAH2 inh 7, pPAFAH FP inh -2 and PAFAH1B2 FP inh 2.
COC(=O)c1ccccc1-c1c2ccc(=N)cc-2oc2cc(N)ccc12 was read as PAFAH1B3 FP inh 149*, PP5 primary inactive, PP1 counter inactive, PAFAH2 inh 148*, pPAFAH FP inh 126*, PAFAH1B2 FP inh 134* and pPAFAH FP conf 132*.
Nc1c(NCc2ccccc2)c(=O)c1=O was read as PP5 primary -2, PP1 counter -5 and pPAFAH FP inh -1.
`CC(C)(C)c1cn(-c2ccc(Cl)cc2)c(=S)[nH]1` gave PAFAH1B3 FP inh 1, PP5 primary 3, PP1 counter -7, PAFAH2 inh 4, pPAFAH FP inh 6 and PAFAH1B2 FP inh 2.
COc1ccccc1C(=O)NCC(=O)OCC(=O)Nc1ccc2[nH]c(=O)[nH]c2c1 was read as PAFAH1B3 FP inh 3, PP5 primary 1, PP1 counter 0, PAFAH2 inh -5, pPAFAH FP inh 39*, PAFAH1B2 FP inh 3 and pPAFAH FP conf 1.
For COCCCNc1c2c3c(cccc3[nH]c1=O)C(=O)c1ccccc1-2 the results were PAFAH1B3 FP inh 134*, PP5 primary -76, PP1 counter -121, PAFAH2 inh 136*, pPAFAH FP inh 106*, PAFAH1B2 FP inh 109* and pPAFAH FP conf 84*.
For NS(=O)(=O)c1ccc(N2CCCC2=O)c([N+](=O)[O-])c1 the results were PAFAH1B3 FP inh 5, PP5 primary 3, PP1 counter -4, PAFAH2 inh 2, pPAFAH FP inh 44*, PAFAH1B2 FP inh 6 and pPAFAH FP conf 4.
For Cc1ccc(S(=O)(=O)Nc2cc(Cl)c(O)c3ncccc23)cc1 the results were PAFAH1B3 FP inh 19, PP5 primary 3, PP1 counter 6, PAFAH2 inh 5, pPAFAH FP inh 46*, PAFAH1B2 FP inh 8 and pPAFAH FP conf 37*.
COc1cc(C2C(C#N)=C(N)OC3=C2C(=O)CCC3)c([N+](=O)[O-])cc1OC (stereo not drawn) was read as PAFAH1B3 FP inh 27*, PP5 primary 0, PP1 counter 2, PAFAH2 inh 26, pPAFAH FP inh 38*, PAFAH1B2 FP inh 12 and pPAFAH FP conf 11.
CCN(Cc1ccccc1)c1ccccc1 was read as PAFAH1B3 FP inh 9, PAFAH2 inh 13 and PAFAH1B2 FP inh 5.
